HSF-1 act: HSF-1 activators, primary screen, NIH3T3-HGL cells, MG132 stress, luminescence, single point; NIH3T3-HGL HSF-1 luciferase reporter, 8 h; 100% = twice DMSO control signal; activation, % at 9 µM; 300,000 compounds, 1.7% hits;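 active means mean replicate activation of at least 50% with a set share of replicates each reaching 50%; inconclusive means only one of those two conditions met; inactive means mean below 50% and too few replicates reaching it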;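 further: 0% = median of the neutral control wells and 100% = twice that signal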
HSF1 inh: HSF1 inhibitors in luciferase reporter cells, primary screen, cell-based, NIH3T3, luminescence. activity change, negative = inhibition, % at 7.5 µM (by protocol). NIH3T3-HGL HSE-luciferase, MG132-induced, luminescence 8 h; active compounds read low. 300,000 compounds, 0.77% hits;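 active means more than half of replicate wells show activity change below -50%, luminescence cut by over half; inconclusive means some wells, but at most half, below -50%; inactive means no replicate well below -50%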;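 further: luciferase reports HSF-1 transcriptional activity via heat shock element; 0% = median of DMSO wells and -100% = zero luminescence signal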
HSP90 inh: HSP90 inhibitors, primary screen, cell lysate, luminescence | Heat shock protein HSP 90 (rabbit reticulocyte lysate; luciferase refolding) | Rabbit reticulocyte lysate, luciferase refolding luminescence, 3 h | inhibition, % at 5.6 µM | 290,000 compounds, 0.91% hits | AID 1789, 2009;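 active means inhibition above the screen-wide mean plus 3 SD, computed separately per campaign, cut at about 16% in these data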;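 further: 0% = DMSO wells and 100% = 60 µM geldanamycin wells; inhibitors lower the luminescence because luciferase stays unfolded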
GAA850 FXN act: FXN promoter activators, primary screen, cell-based, luciferase luminescence, HEK293 lucGAA850 | HEK293 lucGAA850 FXN promoter luciferase reporter, 24 h; percent of 10 µM SAHA response | activation, % at 6 µM | 360,000 compounds, 0.56% hits | AID 540364, 2011;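 active means activation above the average of all compounds screened plus 3 SD, cutoff fixed separately per campaign, cut at about 7.5% in these data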;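 further: 0% = DMSO wells and 100% = 10 µM SAHA wells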
DAX1 inh: DAX1 (NR0B1) inhibitors, primary screen, cell-based, HEK293, Gal4-DAX1, luciferase luminescence; inhibition, % at 6.75 µM; 340,000 compounds, 0.99% hits; HEK293 Gal4-DAX1 luciferase reporter; Nuclear receptor subfamily 0 group B member 1 (Homo sapiens), P51843;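 active means inhibition above the mean over all tested compounds plus 3 SD, cut at about 4.2% in these data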;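 further: 0% = DAX1-transfected cells with DMSO and 100% = empty-vector control cells with DMSO; inhibition shows as a rise in luminescence from relieved DAX1 repression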
Target sequence (P51843 207-470 limits assumed): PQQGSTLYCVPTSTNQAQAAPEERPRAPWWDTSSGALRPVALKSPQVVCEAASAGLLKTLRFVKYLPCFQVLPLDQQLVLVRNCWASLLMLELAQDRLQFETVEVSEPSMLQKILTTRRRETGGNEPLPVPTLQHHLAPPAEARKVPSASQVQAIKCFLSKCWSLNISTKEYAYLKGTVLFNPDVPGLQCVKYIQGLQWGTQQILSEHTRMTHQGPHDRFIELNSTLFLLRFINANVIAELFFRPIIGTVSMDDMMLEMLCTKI
AHR activator: AHR activators, primary screen, cell-based, luminescence, luciferase reporter, human; AHR-responsive luciferase reporter cells; Aryl hydrocarbon receptor (Homo sapiens), P35869; 320,000 compounds, 2.5% hits; activation, % at 5 µM; in the data active means activation above about 47%;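 further: 0% = vehicle wells and 100% = reference agonist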
HSP90 confirm: HSP90 inhibitors, confirmation, cell lysate, luminescence. shares compounds with HSP90 inh. rabbit reticulocyte lysate, luciferase refolding luminescence, 3 h. inhibition, % at 5.9 µM. 2,300 compounds, 64% hits. AID 1846, 2009; in the data active means inhibition above about 18%;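 further: 0% = vehicle wells and 100% = reference inhibitor wells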
FLuc counter: firefly luciferase inhibitors, HSP90 counter-screen, confirmation, artefact control for HSP90 inhibitor project, biochemical, luminescence, triplicate | shares compounds with HSP90 inh | purified native firefly luciferase | inhibition, % at 5.9 µM | 2,300 compounds, 48% hits | AID 1847, 2009;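 active means inhibition above the mean inhibition of all tested sample wells plus 3 SD, cut at about 10% in these data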;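 further: 0% = DMSO with luciferase and 100% = wells lacking luciferase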
* = called active by the depositor; ? = inconclusive; / = no result shown. The list is not random: actives were taken first. Their share in the collection is about 5.9%.

SMILES | HSF-1 act | HSF1 inh | HSP90 inh | GAA850 FXN act | DAX1 inh | AHR activator | HSP90 confirm | FLuc counter
Cc1cccc(Nc2nc(-c3ccc4c(c3)OCCO4)cs2)c1 | -58 | -54* | 47* | 2 | 3 | 7 | -2 | -27
CCC(=O)N1CCC1(C)C(=O)Nc1ccc(F)cc1 (stereo not given) | / | / | / | 0 | / | / | / | /
Cc1cc(Br)ccc1NC(=O)C1CCN(C(=O)c2ccco2)CC1 | 15 | -5 | 75* | 2 | -1 | 0 | -9 | -11
O=C(NCc1ccc(F)cc1)C1CCCN1C(=O)Nc1cccc(F)c1 (stereo not given) | 16 | 4 | 24* | 2 | 0 | 2 | -1 | -3
O=C(NCCc1ccccc1)c1ccc2c(c1)OCO2 | -5 | -18 | 76* | -8 | -4 | -5 | 83* | 78*
CCCOc1ccc(/C(O)=C2/C(=O)C(=O)N(CCCN3CCOCC3)C2c2ccncc2)cc1 (stereo not given) | / | / | 3 | / | / | / | / | /
CC1CCC(NC(=O)CCS(=O)(=O)c2ccc3c(c2)oc(=O)n3C)CC1 (stereo not given) | -3 | 4 | -2 | -1 | 0 | 0 | / | /
O=C(Nc1cccc(C(=O)O)c1)Nc1ccccc1Cl | -38 | -38 | 77* | 3 | -8 | -11 | 74* | 71*
CN(C)c1cccc(C(=O)Nc2nc3ccccc3[nH]2)c1 | 30 | 5 | 25* | -2 | -3 | -2 | 56* | 39*
CCCNC1=C(N(C(C)=O)c2cccc(F)c2)C(=O)c2ccccc2C1=O | 14 | 5 | 82* | 0 | -3 | 8 | -5 | -11
N#Cc1c(-c2cccc(Br)c2)cc(-c2cccnc2)nc1N | 12 | -2 | -1 | 0 | -1 | 23 | / | /
COc1ccccc1C(=O)N(Cc1ccccc1)c1ccc(C)cc1 | 13 | 14 | 57* | 0 | 1 | 38 | -7 | -11
O=C(COC(=O)c1ccco1)NC12CC3CC(CC(C3)C1)C2 | / | / | / | 1 | 1 | 1 | / | /
C[C@H](CO)N1C[C@H](C)[C@H](CN(C)C(=O)c2ccc(N3CCN(C)CC3)cc2)OCc2cnnn2CCCC1=O | / | / | / | 0 | 0 | / | / | /
COc1ccc(C[C@H](N)C(=O)N[C@H]2[C@@H](O)[C@H](n3cnc4c(N(C)C)ncnc43)O[C@@H]2CO)cc1 | / | / | / | -4 | -5 | -12 | / | /
O=C(CCC1CCCCC1)Nc1ccccc1-c1ccccc1 | -10 | 2 | -1 | -1 | -1 | -1 | / | /
CCCc1cc(=O)oc2cc(OCC(=O)NCC3CCC(C(=O)O)CC3)ccc12 (stereo not given) | 13 | 3 | 25* | -2 | 0 | 0 | 0 | -5
CCC(C)c1ccc(NC(=O)COC(=O)CCNC(=O)c2ccco2)cc1 (stereo not given) | / | / | / | 1 | 1 | 2 | / | /
N/C(=N\OC(=O)c1cccc(Cl)c1)c1ccccn1 | 18 | -8 | 34* | -1 | -5 | 70* | 31* | 76*
Nc1cc2nn(-c3ccccc3)nc2cc1Cl | 41 | -3 | 43* | 4 | 2 | / | 18* | -8
c1ccc2c(c1)CC1(CCCC1)n1nnnc1-2 | -5 | -5 | 18* | -3 | -1 | 1 | 0 | -4
O=c1oc2ccc(Cl)cc2nc1/C=C(\O)c1cccs1 | 52* | 19 | 63* | 7 | 3 | 13 | 79* | -11
CC(=NC1CCCC1)c1c(C)[nH]n(-c2nc3ccccc3s2)c1=O | -43 | -29 | 19* | 2 | 1 | -8 | 19* | 1
CC(C)CC(=O)N1CCN(Cc2cccc(F)c2)CC1 | / | / | 2 | 0 | -1 | -4 | / | /
CC(C)(C)NC(=S)NCc1ccncc1 | 7 | -7 | 23* | 0 | 1 | 2 | -2 | -4
SMILES | HSF-1 act | HSF1 inh | HSP90 inh | GAA850 FXN act | DAX1 inh | AHR activator | HSP90 confirm | FLuc counter
Cc1cc(NC(=O)CSc2nc(N)c(NC(=O)c3ccccc3)c(=O)[nH]2)no1 | 3 | -6 | -1 | 2 | -1 | -3 | / | /
CC1CCN(c2nc3ccc(C(=O)O)cc3s2)CC1 | -85 | -83* | 97* | -10 | -6 | -7 | 100* | 92*
N#Cc1c(-c2ccco2)cc(-c2ccc(F)cc2)nc1N | 8 | 4 | 1 | 5 | 1 | 30 | / | /
O=C(NCc1ccccc1)c1cccc(COc2ccc3c(c2)CCC3)c1 | -35 | -35 | 36* | 4 | -4 | -4 | 45* | 45*
Cc1ccc(-n2nnc(-c3nccn3C)n2)cc1 | 5 | 6 | 33* | 0 | -3 | 4 | 50* | 37*
COC(=O)C(Cc1ccc(O)cc1)NC(=O)c1ccc2c(c1)OCCO2 (stereo not given) | 12 | -5 | 26* | 3 | 4 | 4 | 41* | 28*
O=C(O)c1ccc2c3n(nc2c1)-c1ccc(Cl)cc1CO3 | 16 | 36 | 84* | / | / | 9 | 75* | 27*
COc1cccc2c1CCC1=CC(=O)CCC12C (stereo not given) | / | / | / | 1 | -1 | / | / | /
COc1ccc(-c2cc3c(=O)n(CC(=O)NCCCN4CCC(Cc5ccccc5)CC4)ncn3n2)cc1 | -34 | -35 | 55* | 4 | -1 | -1 | 60* | 7
Cc1[nH]c2ccccc2c1C(c1ccccn1)N1CCC(C)CC1 (stereo not given) | -1 | -6 | 46* | 2 | 0 | 5 | 1 | -6
Cc1ccc(CSc2nc3ccncc3[nH]2)cc1 | -24 | -11 | 63* | 2 | -4 | 6 | 80* | 69*
CC(C)c1ccc(NC(=S)NC2CCCCCC2)cc1 | 32 | 6 | -4 | 3 | -1 | 12 | / | /
COc1ccc(OC)c(S(=O)(=O)N2CCC(C(=O)N3CCCCCC3)CC2)c1 | 23 | 4 | 2 | 0 | 2 | 1 | / | /
COc1ccccc1CCC(=O)OCC(=O)Nc1cccc(S(=O)(=O)N2CCCCC2)c1 | 23 | 8 | / | 3 | -1 | 1 | / | /
Cc1ccc(-c2ccc(/C=N/NC(=O)c3ccccc3O)o2)cc1 | -5 | -16 | 22* | / | / | 16 | -3 | -11
CCN(CC(=O)Nc1ccc(NC(C)=O)cc1)C(=O)c1ccc(C(=O)c2ccccc2)cc1 | / | / | / | 2 | 1 | 1 | / | /
O=C(CCCc1ccccc1)NCc1ccc(Cl)cc1 | 37 | -8 | 0 | 2 | 1 | -1 | / | /
